# Screens: PubChem, National Center for Advancing Translational Sciences (NCATS)
# An excerpt weighted towards active compounds, which were near 19% of everything screened.
# HT1080 IDH1KD tx – HT-1080 IDH1 knockdown cell toxicity (counter line); HT-1080 IDH1 knockdown viability, ATP luminescence, 48 h; Potency, µM (doses to about 46.1 µM), hits mostly cytotoxic; actives 2% (n = 360,000); AID 686971
#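 Assay cells: HT-1080 with IDH1 knockdown, 750 per well, RPMI/5% FBS. Exposure: 48 h at 37 °C following 2 h pre-incubation. Read: CellTiter-Glo luminescence; fitted concentration-response, curve class assigned.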
# HT1080NT lethal – kills 2HG-producing HT-1080-NT fibrosarcoma cells; HT-1080-NT fibrosarcoma viability, CellTiter-Glo ATP luminescence, 48 h; Potency, µM (top dose mostly 46.1 µM), most hits filed as cytotoxic; actives 1.6% (n = 360,000); AID 686970;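 further: NT is the 2HG producing partner of a matched IDH1 knockdown line; nearly all actives have a fitted effect of over 55% in size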
#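 Read-out is CellTiter-Glo luminescence after 10 minutes at room temperature, following 48 hours' compound treatment of HT-1080-NT cells (750 cells/well, RPMI, 5% FBS, 37 degrees C).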
# IL-1B inflam inh – blocks inflammasome-driven IL-1 beta release | THP-1 LPS/ATP IL-1B secretion, AlphaLISA, 16 h; stronger effect = lower value | activity change, % at 57.5 µM | AID 743279 | actives 4.7% (n = 360,000); in the data active means activity change below about -50%; inconclusive means mostly about -30% to -49%
#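 Secreted IL-1B measured by AlphaLISA bead assay after 16 h compound exposure of THP-1 cells; compounds (final up to 57.5 uM) added 1 h before LPS (250 ng/mL) and ATP (1.25 mM) stimulation; lower signal means less secretion.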
# DT40 TDP1 no CPT – qHTS for Inhibitors of human tyrosyl-DNA phosphodiesterase 1 (TDP1): qHTS in cells in absence of CPT. DT40 Tdp1-/- hTDP1 cells, no CPT, ATP luminescence, 48 h. Potency, µM (series often up to 46.2 µM), most hits filed as inhibitors. actives 15% (n = 420,000). AID 686978, 2013; further: nearly all actives have a fitted effect of over 55% in size
#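 Stably hTDP1-transfected Tdp1-null chicken DT40 cells were treated with library compounds minus camptothecin and grown for at least 48 hr at 37 °C, after which cellular ATP was quantified by luminescence.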
# DT40 TDP1 CPT – DT40-hTDP1 cell growth loss with CPT; chicken DT40 Tdp1-/-;hTDP1 cells + 20 nM CPT, ATP luminescence, 48 h; AID 686979; Potency, µM (highest dose often 46.2 µM), usual class: inhibitors; actives 12% (n = 420,000); further: nearly all actives have a fitted effect of over 55% in size
#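 Chicken DT40 Tdp1-/- cells stably complemented with human TDP1 were seeded at 400 cells/well in medium containing 20 nM camptothecin, exposed to pin-transferred compounds, and grown at 37 °C for at least 48 hr. Viability was read as ATP luminescence.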
# ELG1 DNA repair – ELG1-dependent DNA repair inhibition | HEK293T ELG1-luciferase reporter, luminescence, 16 h; DNA damage induced by 5-fluorouridine | Potency, µM (highest dose often 46.1 µM), hits mostly inhibitors | actives 2.3% (n = 330,000) | AID 504467; further: nearly all actives have a fitted effect of over 55% in size
#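 Quantitative HTS, concentration-response format. 2,000 cells/well co-treated with 5-fluorouridine and compound, 16 hr in 5% CO2 at 37 °C; ONE-Glo luminescence read after 30 min.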
# Hits are given with their value; i = inactive; ? = inconclusive; nt = not tested or not shown. Unless noted, the call rests on the fitted dose curve; in most records, active means well fitted curve in the direction sought with a large enough effect; inconclusive means small, poorly fitted or top-dose-only effect, or another doubt; inactive means no such curve, though single readings can be large; an effect the other way counts as inactive or inconclusive.
SMILES,HT1080 IDH1KD tx,HT1080NT lethal,IL-1B inflam inh,DT40 TDP1 no CPT,DT40 TDP1 CPT,ELG1 DNA repair
CN(C)S(=O)(=O)N1CCC(n2c(C(F)(F)F)nc3cccnc32)CC1,nt,nt,nt,i,?,nt
C=Nc1ccc(/C=C/c2ccnc3ccccc23)cc1,nt,nt,nt,11µM,22µM,nt
O=C(COc1nc2ccccc2nc1N1CCOCC1)Nc1cccc(S(=O)(=O)N2CCCCC2)c1,i,i,?,?,i,i
COc1ccc(NC(=O)Nc2cccc(OCc3cc(=O)n4cccc(C)c4n3)c2)c(OC)c1,nt,nt,nt,13µM,?,nt
CNc1ccnc(-c2cccc(NS(C)(=O)=O)c2)n1,nt,nt,nt,i,i,nt
CCOC(=O)C[C@H]1c2ccc(C(F)(F)F)cc2S(=O)(=O)N1C1CCCC1,i,i,i,?,?,nt
Cc1ccc(CN(C(=O)COc2ccc(C(C)C)cc2)C2CCS(=O)(=O)C2)o1 (stereo not drawn),nt,nt,nt,18µM,15µM,nt
COCCCn1c(=O)c2ccccc2n(CC(=O)NC2CCCCC2)c1=O,i,i,i,i,i,i
Cn1c(-c2ccccc2)c(C(=O)CCl)c2ccccc21,10µM,15µM,-118,3.3µM,2.6µM,?
CCN(CC)S(=O)(=O)c1ccc(Cl)c(NC(=O)COC(=O)c2cccn2C)c1,?,?,?,?,?,15µM
Cc1ccc2nc(CSc3nnc(NC(=O)COc4ccccc4F)s3)cc(=O)n2c1,nt,nt,nt,i,i,nt
Cc1ccc(NC(=O)CCn2cnc3onc(-c4ccc(F)cc4)c3c2=O)c(Br)c1,nt,nt,nt,i,i,nt
CCOC(=O)C1=C(O)C(=O)NC(c2ccccc2)=C(OC2CCCCC2)C1,i,i,i,23.1µM,?,i
CCC(Oc1ccccc1)C(=O)Nc1ccccc1N1CCCC1 (stereo not drawn),i,i,i,?,?,i
CCCc1cc(-c2nc(-c3ccc(Cl)cc3)cs2)ccn1,i,i,i,18µM,18µM,i
CC(=O)c1c(C)n(C)c2ccc(OC(=O)c3ccc([N+](=O)[O-])cc3)cc12,i,i,i,i,i,i
Clc1ccc(-c2cc3nc(NCc4cccc(Cl)c4)ccn3n2)cc1,i,i,i,26µM,?,nt
CN1CCC2CC1c1cc(-c3ccc(C(F)(F)F)cc3)ccc12 (stereo not drawn),i,i,?,?,?,nt
O=C(c1ccccc1Cl)c1c(O)c2ccccc2oc1=O,i,i,i,i,?,nt
CC1CC(C)CN(S(=O)(=O)c2ccc3c(c2)CC(C)N3C(=O)C2CC2)C1 (stereo not drawn),i,i,i,14.6µM,18.4µM,i
COc1ccc(C)cc1NC(=O)c1cccc(-c2ccc(OC(C)=O)cc2)c1,i,i,i,?,i,i
O=C(Nc1ccc(Cl)cc1)N1N=CCC1c1ccccc1 (stereo not drawn),i,i,nt,i,i,i
O=C(N=C1c2ccccc2CN1c1ccccc1)c1cccc([N+](=O)[O-])c1,i,i,i,11.6µM,i,i
Cc1ccc(C)c(CN2CCC(CNC(=O)Nc3ccc(C)c(C)c3)CC2)c1,i,i,-64,15µM,?,i
O=C(NCc1cccs1)c1nn(-c2ccccc2F)nc1CO,nt,nt,nt,i,i,nt
Cc1cc(C)n2nc(SCc3cccc(S(=O)(=O)N(C)C)c3)nc2n1,i,i,i,15µM,?,i
CN(CCO)c1ccc(C=NNc2ccc([N+](=O)[O-])cc2S(=O)(=O)Nc2ccccc2C(=O)O)cc1,i,i,i,i,i,i
C[C@H](CO)N1C[C@H](C)[C@@H](CN(C)C(=O)Nc2ccc3c(c2)OCO3)Oc2ccc(NS(=O)(=O)c3ccc(F)cc3)cc2C1=O,i,i,i,i,i,i
CCc1cccc(NC(=O)CC2Oc3ccc(C)cc3NC2=O)c1 (stereo not drawn),nt,nt,nt,i,i,nt
